The source made the active and inactive calls. The rule behind the calls is not given here.
Biological target: L-lactate dehydrogenase (Plasmodium falciparum (isolate CDC / Honduras)) (UniProt Q27743)
Assay: PfLDH activity inhibition – cell lysate, 3D7 strain, counter-screen for P. falciparum growth inhibition project (AID 2304);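 note: 0% = vehicle and 100% = reference inhibitor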
Settings: P. falciparum 3D7 crude extract, LDH APAD/NBT absorbance; at 2 µM; active compounds read high

Sequence of L-lactate dehydrogenase (Plasmodium falciparum (isolate CDC / Honduras)) (Q27743 whole entry, looked up): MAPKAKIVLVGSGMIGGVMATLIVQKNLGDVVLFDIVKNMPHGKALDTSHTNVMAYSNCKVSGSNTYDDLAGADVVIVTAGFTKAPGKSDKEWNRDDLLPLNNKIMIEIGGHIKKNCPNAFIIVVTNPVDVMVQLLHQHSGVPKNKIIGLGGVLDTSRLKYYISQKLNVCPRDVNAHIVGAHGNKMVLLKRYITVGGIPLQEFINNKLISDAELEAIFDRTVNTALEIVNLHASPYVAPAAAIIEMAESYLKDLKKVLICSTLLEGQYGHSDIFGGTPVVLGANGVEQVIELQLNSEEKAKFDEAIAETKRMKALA

Row | SMILES | inhibition
1 | O=C(Nc1cccc(CN2CCN(C(=O)c3cccc(F)c3)CC2)c1)c1ccco1 | 4% (inactive)
2 | Cc1cc(-c2ccc3c(c2)CCN(CCC2CCC(NC(=O)/C=C/c4cccc(F)c4)CC2)CC3)on1 (stereo not given) | -10% (inactive)
3 | CN(C)c1ccc(CN2CCC(NC(=O)c3ccc(-c4ccccc4Cl)s3)CC2)cc1 | -1% (inactive)
4 | CC(C)c1ccc(NC(=O)c2ccc(C(=O)NC3CCN(Cc4ccsc4)C3)cc2)cc1 (stereo not given) | -2% (inactive)
5 | COc1ccc2nccc(N3CCC(NCCNCc4ccc5c(n4)NC(=O)CO5)C3)c2n1 (stereo not given) | 3% (inactive)
6 | FC(F)(F)c1ccc2nc(-c3ccc(-c4cccc(CNCc5cnn(-c6ccccc6)n5)c4)cc3)[nH]c2c1 | -1% (inactive)
7 | Brc1cc(Br)c2c(c1)C(NCCCNc1nc3ncccc3[nH]1)CCN2 (stereo not given) | 1% (inactive)
8 | O=C(COc1ccccc1)Nn1cnc2ccccc21 | 3% (inactive)
9 | CC1CC(C)CN(CCCNc2ccc(C(=O)Nc3ccc(C(F)(F)F)cc3)cc2[N+](=O)[O-])C1 (stereo not given) | -2% (inactive)
10 | O=C(NCCN1CCCC1)c1ccc(-c2ccc(-c3nc4ccccc4[nH]3)s2)cc1 | -2% (inactive)
11 | COc1ccc(Cc2c(N)nc3nc(N)nc(N)c3c2C)cc1 | -8% (inactive)
12 | CN(C)CCN(C)Cc1ccc(-c2cccc(NC(=O)c3ccc(Cl)cc3)c2)cc1 | -5% (inactive)
13 | CCC1CN2CCc3cc(OC)c(OC)cc3C2CC1CC1NCCc2cc(OC)c(OC)cc21 (stereo not given) | -3% (inactive)
14 | COc1cc2c(cc1CCNCCCCNCCc1cc3c(cc1OC)CCCC3)CCCC2 | 0% (inactive)
15 | O=C(c1ccc(Cl)c(Cl)c1)N1CCc2c([nH]c3ccccc23)C1CN1CCCC1 (stereo not given) | 2% (inactive)
16 | CC(C)(C)C/C=C\c1ccc(C(=O)NCC2CC2)cc1 | -2% (inactive)
17 | c1ccc(CNCc2cccc(-c3ccc(-c4nc5ccccc5[nH]4)s3)c2)cc1 | 3% (inactive)
18 | O=C(NCCCCN1CCC(c2ccc(C(F)(F)F)cc2C(F)(F)F)CC1)c1ccc(NC(=O)c2ccc(Cl)cc2)cc1 | 7% (inactive)
19 | FC(F)(F)c1ccc2nc(-c3ccc(-c4cccc(CNCc5cnn(-c6ccccc6)n5)c4)s3)[nH]c2c1 | -2% (inactive)
20 | Cc1cc(N[C@@H](CC(C)C)C(=O)NC2CCCC2)nc(NCCc2ccc(F)cc2)n1 | -2% (inactive)

Row | SMILES | inhibition
21 | CC1(C)N=C(N)N=C(N)N1c1ccc([N+](=O)[O-])cc1 | -3% (inactive)
22 | Cc1[nH]c(C)c(-c2ccc(C(F)(F)F)cc2)c(=O)c1Br | -8% (inactive)
23 | CCOC(=O)c1ccc(OCc2ccc(-c3ccccc3)cc2)cc1 | 3% (inactive)
24 | Cc1cccc(-n2c(=O)c3c4c(sc3n3c(SCCC(C)C)nnc23)CCCC4)c1 | -4% (inactive)
25 | COc1ccc(NC(=O)[C@H](Cc2ccccc2)Nc2cc(C)nc(NCCc3cccnc3)n2)cc1 | -4% (inactive)
26 | CC(C)(C)c1ccc2nc(-c3ccc(C(=O)NCCCc4ccccc4)cc3)[nH]c2c1 | 5% (inactive)
27 | Cc1cc(NN=Cc2ccc(F)cc2)c2ccc(C(F)(F)F)cc2n1 | -2% (inactive)
28 | CC(=O)Nc1ncc(C(=O)Nc2ccc(-c3cccc(-c4nc5ccc(F)cc5[nH]4)c3)cc2)s1 | -3% (inactive)
29 | COc1cc(C(=O)NC2CCN(Cc3ccccc3)CC2)ccc1-c1nc2cc(Cl)c(C)cc2[nH]1 | 0% (inactive)
30 | COc1cc(C(=O)Nc2cccc(-c3nc4ccccc4[nH]3)c2)ccc1OC(C)=O | -4% (inactive)
31 | CCCN1CCC2(CC1)NC(C(=O)NCCC(C)C)Cc1c2[nH]c2cc(Cl)ccc12 (stereo not given) | -3% (inactive)
32 | Nc1cc(-c2ccc(-c3cccs3)s2)nc2ccccc12 | 5% (inactive)
33 | CN1CCC(Oc2ccc(CN3CC[C@H](NC(=O)c4ccc(Cl)c(Cl)c4)C3)c3ccccc23)C1 (stereo not given in full) | 3% (inactive)
34 | Cc1c(C(=O)[C@@H]2C[C@H]2CN2CCC(N3CCCC3)CC2)sc2ccccc12 | 0% (inactive)
35 | O=S(=O)(NCCN1CCCC1)c1ccc(-c2ccc(CNCc3ccc(F)cc3)cc2)cc1 | 4% (inactive)
36 | Cn1cnc(CCNC(=O)c2ccc(-c3ccc(-c4nc5ccc(C(F)(F)F)cc5[nH]4)s3)cc2)c1 | -2% (inactive)
37 | COc1ccc2c(NN=CC=Cc3ccccc3)cc(C)nc2c1 | 2% (inactive)
38 | CCCCC(CCCC)CN1C(=O)C(c2ccccc2)(c2ccccc2)N=C1N | -3% (inactive)
39 | O=C(NC1CCC(N2CCCC(OCc3ccccc3)C2)CC1)c1cc2ccccc2[nH]1 (stereo not given) | -1% (inactive)
40 | Fc1cc(Cl)ccc1Nc1ccnc2cc(-c3ccc(CN4CCSCC4)o3)ccc12 | 0% (inactive)

Reference: PubChem BioAssay
